The results in this text go back to PubChem BioAssay AID720517 (National Center for Advancing Translational Sciences (NCATS), 2013).

Inconclusive results are not listed. Values without a mark were called inactive. Calls follow the shape of the dose curve; as a rule, active = well fitted activation curve with a large enough effect; inconclusive = small, poorly fitted or top-dose-only effect; inactive = flat fitted curve, though single readings scatter.

The nature of the experiment: qHTS for Inhibitors of Cell Surface uPA Generation: FP59 Counterscreen for Cherry-picked Compounds. Also: 0% is about no effect. To be noted: FP59 anthrax toxin cytotoxicity counterscreen, cells; series mostly up to 115 µM; activity (protection from FP59): at the top concentration. Background: In qHTS, concentration-response curves come from the screen itself.
On to `Cn1cc(SCC(=O)Nc2nccs2)c2ccccc21`, for which the “activity (protection from FP59)” value was -1.34%.

`COc1ccc(NC(=O)Nc2nnc(N3CCCCC3C)s2)cc1OC` (stereo not drawn): the “activity (protection from FP59)” value is -1.42%.

In the case of `Cc1c(C(=O)N(Cc2ccccc2Cl)C2CCS(=O)(=O)C2)oc2ccccc12` (stereo not drawn), the “activity (protection from FP59)” value was 10.7%.

For the molecule `CC(=O)c1ccc(OCCCCOc2ccc(C(C)=O)cc2)cc1`, the “activity (protection from FP59)” value was -1.4%.

For `CC(=O)COc1ccc2c(-c3cccc([N+](=O)[O-])c3)cc(=O)oc2c1`, the “activity (protection from FP59)” value was -0.595%.

As for `Nc1ccc(S(=O)(=O)c2ccccc2)nc1`, the “activity (protection from FP59)” value was -1.36%.

For `Cc1ccc(/C=N/NC(=O)c2ccc3nc[nH]c3c2)s1`, the “activity (protection from FP59)” value is -1.64%.

As to `Cc1cc2c(cc1S(=O)(=O)Nc1ccc(F)cc1)n(C)c(=O)c(=O)n2C`, the “activity (protection from FP59)” value is -0.932%.

Regarding `CC1=C(C(=O)OCc2ccccc2)C(c2cccc([N+](=O)[O-])c2)NC(=O)N1` (stereo not drawn), the “activity (protection from FP59)” value was -0.959%.

As for `Cc1nc2ncccn2c1-c1csc(Nc2ccc(S(N)(=O)=O)cc2)n1`, the “activity (protection from FP59)” value was -0.455%.

In the case of `COc1ccc(C(=O)NNC(=O)Cc2ccc(Cl)cc2)cc1`, the “activity (protection from FP59)” value was -1.18%.

Turning to `CC(C)c1ccc(C2/C(=C(\O)c3ccc4c(c3)OCCO4)C(=O)C(=O)N2CCN2CCOCC2)cc1` (stereo not drawn), the “activity (protection from FP59)” value is -1.4%.

For `COc1ccc(CCNC(=O)CSc2nc(N)c3c(C)c(C)oc3n2)cc1OC`, the “activity (protection from FP59)” value was -1.33%.

In the case of `CCc1ccccc1N(CC(=O)N1CCCC1)S(C)(=O)=O`, the “activity (protection from FP59)” value was 0.233%.

Consider `COc1cc(/C=N/NC(=O)c2cc(-c3ccco3)nc3ccccc23)cc(OC)c1O`, for which the “activity (protection from FP59)” value was -1.46%.

For `COCCCN1CC23C=CC(O2)C(C(=O)O)C3C1=O` (stereo not drawn), the “activity (protection from FP59)” value was -1.37%.

On to `C=CCOC(=O)C1=C[C@@H](c2coc3ccccc3c2=O)C[C@@H](OCc2ccc(CO)cc2)O1`, for which the “activity (protection from FP59)” value is -0.924%.

As to `COC(=O)/C(C#N)=C/c1c(N2CCN(c3ccccc3)CC2)nc2c(C)cccn2c1=O`, the “activity (protection from FP59)” value is 0.153%.

With `COc1ccc(C(c2sc3nc(C)nn3c2O)N2CCC(C(N)=O)CC2)cc1OC` (stereo not drawn), the “activity (protection from FP59)” value was -1.58%.

Turning to `[N-]=[N+]=NC1C[C@H](n2ccc(=O)[nH]c2=O)O[C@@H]1CO` (stereo partly drawn), the “activity (protection from FP59)” value is -1.11%.

For `CCCCNc1nnc(SCC(=O)c2c(N)n(CCC)c(=O)[nH]c2=O)s1`, the “activity (protection from FP59)” value is -1.3%.

On to `CCN(CC)CCCNC(=O)c1cn(C)c(=O)c2c1c1ccccc1n2C`, for which the “activity (protection from FP59)” value is -1.3%.

`O=C(O)CC1(CC(=O)NCc2ccc(Cl)cc2)CCCCC1`: the “activity (protection from FP59)” value was -1.39%.
